Assay results published in PubChem BioAssay (Tox21).
Results filed as inconclusive are left out. A call without a number means that no potency is given here. The source made the active and inactive calls. Calls follow the shape of the full dose curve.

target: Retinoic acid receptor RXR-alpha (Homo sapiens) (UniProt P19793); experiment: qHTS assay to identify small molecule agonists of the RXR signaling pathway (AID 1159527); settings: HEK293T RXRa-UAS-bla, beta-lactamase ratio, 16 h; series mostly up to 76.8 µM; also: nearly all actives have a fitted effect of over 35% in size
Text: U.S. Tox21 Program National Center for Advancing Translational Sciences [NCATS] NIH Chemical Genomics Center [NCGC] U.S. Environmental Protection Agency [EPA] National Institutes of Environmental Health Sciences [NIEHS] National Toxicology Program [NTP] U.S. Food and Drug Administration [FDA] Tox21 Assay Overview: The Retinoid X receptor (RXR), a nuclear hormone receptor expressed in liver, spleen, placenta, epidermis, central nervous system. These receptors are able to form homo and heterodimers with other nuclear receptors and due to this heterodimerizing ability, RXR functions as master regulators producing diverse physiological effects. Three subtypes of RXR exist; alpha, beta and gamma. Retinoid X receptor alpha (RXR-alpha) has potential roles in metabolic signaling pathways, skin alopecia, dermal cysts, cardiac development, insulin sensitization etc. Therefore screening environmental chemicals on RXR-alpha signaling can be used for the studies focused on such therapeutic applications. For quantification of RXR-alpha ligands signaling, GeneBLAzer RXR alpha-UAS-bla HEK 293T (Life Technologies, Carlsbad, CA) cells containing a beta-lactamase reporter-gene under control of Retinoid X receptor-alpha response element were used to screen Tox21 10K library.
Tox21 Assay Protocol Summary: RXR-alpha HEK 293T cells were dispensed at 2,000 cells/6 uL of assay medium containing 2% charcoal-stripped FBS using a Multidrop Combi (ThermoFisher Scientific, Waltham, MA) dispenser. The assay was performed in black wall/clear-bottom 1536-well plates (Greiner Bio-One North America Inc. Monroe, NC). 9-cis retinoic acid was used as a positive control in the agonist mode screen. After the assay plates were incubated at 37 C and 5% CO2 for 5 hr, 23 nL of compounds dissolved in DMSO, positive controls or DMSO only were transferred to the assay plate by a Pintool station (Kalypsys, San Diego, CA). The assay plates were incubated at 37 C and 5% CO2 for 16 hr. One uL of LiveBLAzer B/G FRET substrate (Life Technologies) was added using a Flying Reagent Dispenser (Aurora Discovery, San Diego, CA) and the plates were incubated at room temperature for 2 hr. Fluorescence intensity (405 nm excitation, 460/530 nm emission) was measured using an Envision plate reader (PerkinElmer, Shelton, CT).
Potency is read from the fitted curve at half-maximal effect.

Chain of Retinoic acid receptor RXR-alpha (Homo sapiens) (P19793 whole entry, looked up): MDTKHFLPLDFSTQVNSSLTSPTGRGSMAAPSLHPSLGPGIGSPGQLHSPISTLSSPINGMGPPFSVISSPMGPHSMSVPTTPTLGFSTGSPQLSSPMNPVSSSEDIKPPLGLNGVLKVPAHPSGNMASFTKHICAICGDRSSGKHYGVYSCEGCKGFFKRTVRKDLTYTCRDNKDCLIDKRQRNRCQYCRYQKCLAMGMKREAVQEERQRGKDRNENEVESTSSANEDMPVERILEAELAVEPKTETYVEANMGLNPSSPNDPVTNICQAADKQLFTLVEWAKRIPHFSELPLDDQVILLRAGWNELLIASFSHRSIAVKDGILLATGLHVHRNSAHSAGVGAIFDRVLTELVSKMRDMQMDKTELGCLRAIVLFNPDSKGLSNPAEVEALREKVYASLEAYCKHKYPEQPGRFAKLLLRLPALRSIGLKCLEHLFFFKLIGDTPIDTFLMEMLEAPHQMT

SMILES | Potency
CCOCCOCCOCC | inactive
CC(C)(C)NC(N)=O | inactive
O=C(Nc1ccc(Cl)c(Cl)c1)C1CC1 | inactive
COc1ccc(-c2cc(=O)c3c(O)cc(O[C@@H]4O[C@H](CO[C@@H]5O[C@@H](C)[C@H](O)[C@@H](O)[C@H]5O)[C@@H](O)[C@H](O)[C@H]4O)cc3o2)cc1O | inactive
Nc1ncnc(Nc2ccccc2)n1 | inactive
CCCCOCCOC(=O)COc1nc(Cl)c(Cl)cc1Cl | inactive
CC[C@H](C)C(=O)O[C@H]1C[C@H](O)C=C2C=C[C@H](C)[C@H](CC[C@@H](O)C[C@@H](O)CC(=O)O)[C@H]21 | inactive
CC(C)=O | inactive
CCOc1cc(NC(C)=O)ccc1C(=O)OC | inactive
CC(C)C(=O)OCCc1ccccc1 | inactive
CCCCCCCCCC(C)=O | inactive
ClCCCl | inactive
CN(C)CCOCCO | inactive
OCCCCC(O)CO (stereo not given) | 11.6 µM (active)
O=C(OCc1ccccc1)C(=O)OCc1ccccc1 | inactive
C=C(C)C(=O)OCCN(CC)CC | inactive
COc1ccc(Br)c(C)c1 | inactive
CC(N)C(=O)OC(C)(C)Cc1ccc(Cl)cc1 (stereo not given) | inactive
CC(=O)c1sc(C)nc1C | inactive
CCCCNc1ccc(C(=O)OCCN(C)C)cc1 | inactive

SMILES | Potency
O=C(O)c1cc(Cl)cc([N+](=O)[O-])c1Cl | inactive
CC(C)CCCC(C)(C)O | inactive
O=C(CS(=O)Cc1ccco1)NC/C=C\COc1cc(CN2CCCCC2)ccn1 (stereo not given) | inactive
CC(C)CC(C)CC(C)CC(C)COC(=O)c1ccccc1C(=O)OCC(C)CC(C)CC(C)CC(C)C (stereo not given) | inactive
CNS(=O)(=O)CCc1ccc2[nH]cc(C3CCN(C)CC3)c2c1 | inactive
CN(C)C(=O)CNC(=O)Cc1ccccc1 | inactive
COc1cc2c(cc1OC)C(=O)CC2 | inactive
Cc1ccsc1/C=C/C1=NCCCN1C | inactive
Cc1cccc(C)c1NC(=O)c1ccccc1C(=O)O | inactive
C[Si](C)(C)C | inactive
CCN(CC)CC(=O)Nc1c(C)cccc1C | inactive
CN1C(C)(C)CCCC1(C)C | inactive
O=S(=O)(O)c1cc(O)c2ccc(Nc3ccccc3)cc2c1 | inactive
O=C(O)Cc1ccc(Cl)cc1Cl | inactive
CO[C@@H]1[C@@H](OC(N)=O)[C@@H](O)[C@H](Oc2ccc3c(O)c(NC(=O)c4ccc(O)c(CC=C(C)C)c4)c(=O)oc3c2C)OC1(C)C | inactive
O=C(OCC(O)CO)c1ccccc1Nc1ccnc2c(C(F)(F)F)cccc12 (stereo not given) | inactive
O=C(c1ccc(O)cc1)c1ccc(O)c(O)c1O | inactive
c1ccc2nccnc2c1 | inactive
CC(=O)Nc1ccc(S(=O)(=O)Cl)cc1 | inactive
CCn1ccc(NS(=O)(=O)c2ccc(N)cc2)nc1=O | inactive
